According to article PMC5540273 (PLoS ONE, 2017):

Columns and labels:
Settings in all cases: concentration: 1 μM, replicates: in singlicate; n = 1
[1] = system: CAMKK1
[2] = system: CAMKK2
[3] = system: CASK
[4] = system: T1, CDC2L1
T1 construct: gene CDK11B

[5] = system: CDC2L2
[6] = system: T2, CDC2L5
T2 construct: gene CDK13

[7] = system: T3, CDK11
T3 construct: gene CDK19

[8] = system: CDK2
[9] = system: CDK3
[10] = system: CDK4-cyclinD1
[11] = system: CDK4-cyclinD3
[12] = system: CDK4
[13] = system: CDK5
[14] = system: CDK7
[15] = system: CDK8
[16] = system: CDK9
[17] = system: CDKL1
[18] = system: CDKL2
[19] = system: CDKL3
[20] = system: CDKL5
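Further: KINOMEscan kinase panel screen.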

Row | Structure (SMILES) | %Inh [1] | %Inh [2] | %Inh [3] | %Inh [4] | %Inh [5] | %Inh [6] | %Inh [7] | %Inh [8] | %Inh [9] | %Inh [10] | %Inh [11] | %Inh [12] | %Inh [13] | %Inh [14] | %Inh [15] | %Inh [16] | %Inh [17] | %Inh [18] | %Inh [19] | %Inh [20]
1 | COc1ccc(CNC(=O)NC2CCN(c3ccnc(Nc4ccc(OC)cc4)n3)C2)cc1 (centres unmarked) [GSK1379727] | 0% | 4% | 16% | 0% | 8% | 0% | 1% | 0% | 13% | 18% | 0% | 48% | 0% | 0% | 42% | 0% | 4% | 21% | 0% | 0%
2 | O=C(c1ccc(-c2cc(-c3c[nH]nc3-c3ccccn3)ccn2)cc1)N1CCOCC1 [GW812171] | 0% | 0% | 4% | 0% | 2% | 11% | 0% | 0% | 0% | 0% | 0% | 1% | 0% | 17% | 7% | 0% | 25% | 8% | 0% | 0%
3 | Cc1nnc(-c2ccc3ncc(-c4ccc(S(C)=O)cc4)n3c2)o1 (centres unmarked) | 24% | 46% | 0% | 0% | 0% | 25% | 17% | 0% | 2% | 8% | 0% | 0% | 0% | 0% | 13% | 0% | 0% | 4% | 2% | 10%
4 | COc1ccc(Nc2nccc(N3CCC(NC(=O)Nc4cc(C)ccc4C)C3)n2)cc1 (centres unmarked) [GSK1379741] | 0% | 0% | 3% | 0% | 0% | 0% | 70% | 0% | 7% | 0% | 0% | 0% | 0% | 0% | 11% | 0% | 0% | 44% | 0% | 5%
5 | CCn1cnc2c(N)ncnc21 [GW345098] | 8% | 2% | 31% | 1% | 6% | 0% | 0% | 0% | 1% | 0% | 0% | 0% | 28% | 20% | 7% | 0% | 25% | 0% | 0% | 0%
6 | Fc1ccc(-c2nn3c(OCC(F)(F)F)cccc3c2-c2ccncc2)cc1 [GW514784] | 8% | 9% | 7% | 0% | 11% | 0% | 3% | 0% | 0% | 46% | 0% | 46% | 0% | 0% | 57% | 0% | 8% | 4% | 0% | 0%
7 | [2H]C([2H])(c1cccc(C(F)(F)F)c1C)n1ccn2c(=O)nc(N3CCOCC3)cc12 [GSK2336394] | 0% | 0% | 8% | 0% | 17% | 0% | 5% | 0% | 1% | 0% | 0% | 14% | 0% | 0% | 2% | 0% | 8% | 22% | 0% | 0%
8 | COCCNC(=O)c1ccc(-c2cc(C(=O)NC3CC3)cc(F)c2C)cc1 [GW868318] | 3% | 16% | 16% | 3% | 15% | 33% | 6% | 12% | 11% | 24% | 0% | 21% | 11% | 25% | 0% | 0% | 19% | 28% | 27% | 26%
9 | Nc1nc(-c2ccc3c(N)n[nH]c3c2)cc(N2CCCC2)n1 [GSK2227430] | 0% | 10% | 0% | 0% | 14% | 0% | 1% | 0% | 0% | 0% | 0% | 0% | 0% | 0% | 0% | 0% | 72% | 0% | 0% | 0%
10 | O=c1cc(N2CCOCC2)nc2n(Cc3cccc(C(F)(F)F)c3)ccn12 [GSK2297543] | 3% | 0% | 9% | 0% | 18% | 0% | 3% | 0% | 0% | 0% | 7% | 12% | 0% | 0% | 16% | 0% | 0% | 20% | 0% | 0%
